This is one part of a sample in which hits are shown more often than they occur.
Pf Dd2 growth: blocks in vitro growth of P. falciparum Dd2 | 4.3% of 120,000 active | Potency, µM (highest dose often 28.9 µM), for the others: at the highest dose activity, negative = inhibition, hits mostly inhibitors | P. falciparum Dd2 growth, SYBR Green, 72 h; active = well fitted inhibition curve with a large enough effect;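 note: plate controls were DMSO vehicle for no effect and reference drug for full effect; nearly all actives have a fitted effect of over 65% in size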
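Readout: SYBR Green fluorescence, 485 nm excitation, 535 nm emission, after ~16 h lysis at 37C. Before that, Dd2-infected red cells (2.5% hematocrit) grew 72 h with compound, 29 uM top final concentration.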
Active calls of the source: *; i = inactive; [ ] = dose if it differs, or a comment. Potency is the fitted concentration of half-maximal effect.

SMILES | Pf Dd2 growth
O=C1CC(c2noc(Cc3ccc(F)cc3)n2)CN1c1ccc(F)c(Cl)c1 (centres undefined) | -1%
O=C(NCc1ccccc1F)c1ccc2c(c1)CNCCO2 | -15%
COc1cc(C2N=C(N)Nc3nc4ccccc4n32)ccc1OCCC(C)C (centres undefined) | -25%
Cc1ccn(CC(=O)NCCn2c(C)cnc2C2CC2)n1 | i
CCCN1CCN(CCCNC(=O)c2cc3c(Cl)nc4ccccc4c3s2)CC1 | 10µM*
Cc1ccc(N2CCC(NC(=O)Cc3ccccc3C)C2=O)cc1 (centres undefined) | i
CCn1c2c(c(=O)n1-c1ccccc1)CCN(C(=O)c1ccnn1C)C2 | 31%[44.1 µM]
Cn1cc(CCC(=O)NCc2ccc(Cl)cc2)c2ccccc21 | 29%
CC1CCN(C(=O)Cn2cc(SCC(=O)NCc3ccccc3)c3ccccc32)CC1 | -12%
Cc1cc(C[C@@H]2COC[C@@H]2NC(=O)c2ccc(-c3ccccc3Cl)o2)on1 | -18%
CC(=O)c1cc(CN2CCCn3nc(CNC(=O)C4CCC4)cc3C2)cs1 | 3%
COCCOC1CCOC2(CCN(C(=O)Cc3c[nH]c4ccccc34)CC2)C1 (centres undefined) | 11µM*
Cc1cc(Nc2cccc(C(F)(F)F)c2)nc2ccc(NC(=O)c3ccc(N(C)C)cc3)cc12 | 2.8µM*
O=C(CCc1nc2ccccc2s1)N1CCN(C(=O)N2CC3CC(C2)[C@H]2CCCC(=O)N2C3)CC1 (some centres undefined) | -9%
COc1cc2c(cc1OC)C(CNC(=O)c1cccs1)N(C(=O)Nc1ccc(C)cc1)CC2 (centres undefined) | -3%
O=C(C1CC1)N1CCCC(c2nc(CCOCC3CCOCC3)no2)C1 (centres undefined) | -4%
O=C(c1ccc(Cl)cc1Cl)N1CCN(c2cc(-c3ccccc3)[nH]n2)CC1 | -13%
CC(=O)Nc1cccc2ccc(OCc3nnc(C(=O)N4CCC[C@@H]4c4ccc(Br)cc4)n3Cc3ccccc3)cc12 | 11µM*
CN(C)C1CCN(c2nccc(C3(c4ccccc4Cl)CCNCC3)n2)C1 (centres undefined) | -25%
COC(=O)[C@@H](C)NC(=O)[C@H]1CN(C(=O)c2cccnc2)CCN1C(=O)NC1CCCCC1 | 14%
COc1ccc(C(=O)NC(c2ccccc2Cl)c2cc(Cl)c3cccnc3c2O)cc1 (centres undefined) | 3.5µM*
COc1ccccc1C(=O)NC1CCN(c2ccc(C)cc2)C1=O (centres undefined) | -8%
O=C(c1ccoc1)N1CCCC(c2noc(COc3ccccc3)n2)C1 (centres undefined) | 7%
O=C(c1cn[nH]c1-c1ccccc1)N1CC2CC(C1)[C@H]1CCCC(=O)N1C2 (some centres undefined) | -13%
O=C1[C@H]2CN(Cc3ccc(Br)cc3)C[C@H]2C(=O)N1CCc1ccccc1 | -12%
SMILES | Pf Dd2 growth
COc1ccc(NC(=O)CN2C(=O)NC3(CCC(C)CC3)C2=O)cc1OC (centres undefined) | 0%
O=C(N[C@H]1CCN2C(=O)[C@@H](Cc3c[nH]c4ccccc34)NC(=O)[C@H]12)c1ccccc1 | -4%[44.1 µM]
CCN1CCC(N(Cc2ccc3c(c2)OCO3)C(=O)Nc2cccc(C)c2C)CC1 | 18%
Cc1cccc2c1nc1n2[C@@H](CNC2CCCCC2)COC1 | i
Cc1nc2ccc(C(=O)NCc3cccnc3Oc3ccccc3C)cc2[nH]1 | -13%
COc1ccccc1CCN1CCCC(CN(C)C(=O)Cn2cccnc2=O)C1 (centres undefined) | -2%
COC[C@H]1C[C@@H](NS(=O)(=O)CC(C)C)[C@H](O)[C@@H]1O | 14%[44.1 µM]
Cc1ccc(-n2nc3n(c2=O)CCN([S+](C)(=O)[O-])C3)cc1 | -12%[44.1 µM]
Cc1nc([C@@H]2CN(C(=O)CCCc3nc4ccccc4[nH]3)C[C@H]2C(N)=O)n[nH]1 | 8%
CN(CC(=O)N1CCC(CCOc2ccccc2F)C1)S(=O)(=O)c1ccc2c(c1)oc(=O)n2C (centres undefined) | -22%
O=c1c(S(=O)(=O)c2cccc(Cl)c2)cn(Cc2ccccc2)c2cc(N3CCCCC3)c(F)cc12 | i
O=C1CCN(C(=O)c2ccsc2)CCCC(c2nc(-c3cccnc3)no2)CCN1 (centres undefined) | i
CCC(=O)N1CCC(Cc2ncc(C)n2C(C)C)C1 (centres undefined) | -10%
CCN(CC)c1cc(CCC(=O)NCCCN2CCN(C)CC2)ccn1 | 13%
Cc1ccc(Cn2c3ccccc3c3cnn(CC(=O)Nc4cc(Cl)ccc4C)c(=O)c32)cc1 | 12%
COc1nc2c(cc1CNC(=O)C1(C)CC1)C(=O)N(CCc1ccccn1)C2 | -11%
COc1ccc(CNC(=O)c2cc3c(n2C)CCN(Cc2ccc(F)cc2)C3)cc1 | -26%
O=C1NCN(Cc2ccc(Cl)cc2)C12CCN(Cc1ccsc1)CC2 | 8.9µM*
COc1ccc2c(c1)c(CN1CC[C@H](CO)[C@H](N(C)C)C1)cn2C(C)C | -5%
Cc1sc(-n2cccc2)c(C(C)NC(=O)Nc2ccccc2Cl)c1C (centres undefined) | 5.6µM*
COc1ncccc1-c1ncc2c(n1)OCCN(Cc1ccccc1)C2=O | -19%[44.1 µM]
COCC(=O)NC[C@H]1O[C@H](Cc2cc(CN(C)C)on2)CC[C@@H]1O | 0%[44.1 µM]
COc1ccccc1OCc1cc(C(=O)NCc2cnc(C)cn2)n[nH]1 | -10%

High-throughput results as filed in PubChem.
